From the supplement of paper PMC11482750
± gives the standard deviation of the averaged measurements.

Each target was assayed with C=CCN=C=S [allyl isothiocyanate] (assay: control-subtracted net OSN firing rate; higher = stronger neuronal activation). Details: odorant dilution (vol/vol): 1/100.
Procedure, shortened: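 Responses come from single sensillum recordings of palp or antennal olfactory sensory neurons in 1–5-day-old fed female Scaptomyza species or D. melanogaster wild-type, mutant or at1 empty-neuron lines with Or42a homologs. Stimuli were 1 s pulses of odorant at 1:100 vol/vol in mineral oil or dimethyl sulfoxide into 16 ml/min filtered air. Spikes from 0.2 s after onset, counted over 0.5 s, were background-subtracted, doubled, solvent-corrected and averaged over replicates.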

In order of falling “control-subtracted net OSN firing rate” value:
1. TrpA1- (D. melanogaster) pb1a  152 ± 22 spikes/s
2. w1118 (D. melanogaster) pb1a  91.3 ± 46 spikes/s
3. Canton-S (D. melanogaster) ab4a  83.1 ± 18 spikes/s
4. Canton-S (D. melanogaster) ab8b  45.4 ± 36 spikes/s
5. Canton-S (D. melanogaster) ab9a  41 ± 45 spikes/s
6. Canton-S (D. melanogaster) ab8a  31.1 ± 18 spikes/s
7. Canton-S (D. melanogaster) ab3a  30 ± 16 spikes/s
8. Canton-S (D. melanogaster) ab1b  15.3 ± 20 spikes/s
9. Canton-S (D. melanogaster) ab10a  8.8 ± 6.8 spikes/s
10. Canton-S (D. melanogaster) ai3c  6 ± 13 spikes/s
11. Canton-S (D. melanogaster) ai2a  4 ± 7.8 spikes/s
12. Canton-S (D. melanogaster) ai3b  3.67 ± 7.3 spikes/s
13. Canton-S (D. melanogaster) ab6a  2.67 ± 5.9 spikes/s
14. Canton-S (D. melanogaster) ab9b  2.33 ± 17 spikes/s
15. Canton-S (D. melanogaster) at4c  1.33 ± 4.7 spikes/s
16. Canton-S (D. melanogaster) ai3a  0.667 ± 6 spikes/s
17. Canton-S (D. melanogaster) ab10b  0.4 ± 5.7 spikes/s
18. Canton-S (D. melanogaster) at1  -0.286 ± 14 spikes/s
19. Canton-S (D. melanogaster) ai2b  -1.14 ± 4.3 spikes/s
20. Canton-S (D. melanogaster) ab2a  -1.33 ± 2.4 spikes/s
21. Canton-S (D. melanogaster) ab5a  -2 ± 7.1 spikes/s
22. Or42a- (D. melanogaster) pb1a  -2.5 ± 4 spikes/s
23. Canton-S (D. melanogaster) ab4b  -2.57 ± 3.2 spikes/s
24. Canton-S (D. melanogaster) at4a  -3 ± 7.5 spikes/s
25. Canton-S (D. melanogaster) at4b  -3 ± 6.5 spikes/s
26. Canton-S (D. melanogaster) ab5b  -3.14 ± 11 spikes/s
27. Canton-S (D. melanogaster) ab1c  -3.33 ± 11 spikes/s
28. Canton-S (D. melanogaster) ab1a  -3.67 ± 15 spikes/s
29. Canton-S (D. melanogaster) ab1d  -4.33 ± 9.1 spikes/s
30. Canton-S (D. melanogaster) ab3b  -4.33 ± 7.5 spikes/s
31. Canton-S (D. melanogaster) ab7b  -5.14 ± 9.4 spikes/s
32. Canton-S (D. melanogaster) ab6b  -5.33 ± 19 spikes/s
33. Canton-S (D. melanogaster) ab2b  -6 ± 4 spikes/s
34. Canton-S (D. melanogaster) ab7a  -8.86 ± 13 spikes/s
